# Measured values reported in PubChem BioAssay (Tox21).
# Several values for one entry are separate records, joined by “and”; a condition that tells them apart may be missing. Identical values can stand only once. Records with an inconclusive call do not appear. A call without a number means that no potency is given here. Some structures have more than one record in an assay (separate samples or runs), and their calls can disagree. Activity calls are given as the source filed them. Unless noted, calls come from the whole dose curve; as a rule, active = well fitted curve in the direction sought with a large enough effect in the repeat runs; inconclusive = weak or mixed curves; inactive = no such curve, though single readings can be large; an effect the other way counts as inactive or inconclusive.
# Tests used:
# [1] = target: Luciferin 4-monooxygenase (Photinus pyralis) (UniProt P08659); assay: qHTS assay to identify small molecule inhibitors of firefly luciferase (AID 1224835); note: nearly all actives have a fitted effect of over 25% in size; note: potency is the fitted concentration of half-maximal effect
# Sequence of Luciferin 4-monooxygenase (Photinus pyralis) (P08659 whole entry, looked up): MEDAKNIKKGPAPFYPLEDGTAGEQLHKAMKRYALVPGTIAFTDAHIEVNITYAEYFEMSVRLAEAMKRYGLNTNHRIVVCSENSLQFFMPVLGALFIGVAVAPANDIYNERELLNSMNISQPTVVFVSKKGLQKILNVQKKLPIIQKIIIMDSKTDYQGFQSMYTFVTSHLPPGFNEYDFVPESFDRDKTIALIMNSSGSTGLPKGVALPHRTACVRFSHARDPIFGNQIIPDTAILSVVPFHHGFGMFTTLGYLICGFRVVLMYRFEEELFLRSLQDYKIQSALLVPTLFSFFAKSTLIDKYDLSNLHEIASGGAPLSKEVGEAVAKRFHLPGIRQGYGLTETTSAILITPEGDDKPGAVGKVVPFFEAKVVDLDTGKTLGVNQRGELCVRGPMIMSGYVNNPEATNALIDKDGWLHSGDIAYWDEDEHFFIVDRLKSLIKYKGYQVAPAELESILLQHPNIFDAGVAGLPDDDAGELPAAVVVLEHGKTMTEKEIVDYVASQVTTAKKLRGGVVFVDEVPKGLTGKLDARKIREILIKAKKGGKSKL
# Method in brief: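 Inhibition of purified Photinus luciferase is measured by luminescence. Substrate levels (D-luciferin, ATP) sit at their KM values. Each compound is tested in a concentration series.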
# [2] = qHTS assay to identify small molecule agonists of the constitutive androstane receptor (CAR) signaling pathway - cell viability counter screen (AID 1224836); note: nearly all actives have a fitted effect of over 45% in size; note: potency is the fitted concentration of half-maximal effect
# Method in brief: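 HepG2 cells stably carrying hCAR and a CYP2B6-2.2kb reporter; 15-concentration compounds plus PK11195 (final 0.75 uM), 23 hr at 37 C/5% CO2. Viability read by CellTiter-Fluor fluorescence.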
# [3] = qHTS assay to identify small molecule antagonists of the constitutive androstane receptor (CAR) signaling pathway - cell viability counter screen (AID 1224837); note: nearly all actives have a fitted effect of over 45% in size; note: potency is the fitted concentration of half-maximal effect
# Method in brief: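 Viability was measured with CellTiter-Fluor in a HepG2 line carrying stably transfected hCAR and a CYP2B6-2.2kb construct. Cells were exposed for 23 hr at 37 C to 15 compound concentrations with 50 nM CITCO as agonist.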
# [4] = target: Nuclear receptor subfamily 1 group I member 3 (Homo sapiens) (UniProt Q14994); assay: qHTS assay to identify small molecule antagonists of the constitutive androstane receptor (CAR) signaling pathway (AID 1224838);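 note: HepG2 cells stably expressing hCAR with CYP2B6 luciferase reporter stimulated by CITCO; nearly all actives have a fitted effect of over 40% in size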; note: potency is the fitted concentration of half-maximal effect
# Sequence of Nuclear receptor subfamily 1 group I member 3 (Homo sapiens) (Q14994 whole entry, looked up): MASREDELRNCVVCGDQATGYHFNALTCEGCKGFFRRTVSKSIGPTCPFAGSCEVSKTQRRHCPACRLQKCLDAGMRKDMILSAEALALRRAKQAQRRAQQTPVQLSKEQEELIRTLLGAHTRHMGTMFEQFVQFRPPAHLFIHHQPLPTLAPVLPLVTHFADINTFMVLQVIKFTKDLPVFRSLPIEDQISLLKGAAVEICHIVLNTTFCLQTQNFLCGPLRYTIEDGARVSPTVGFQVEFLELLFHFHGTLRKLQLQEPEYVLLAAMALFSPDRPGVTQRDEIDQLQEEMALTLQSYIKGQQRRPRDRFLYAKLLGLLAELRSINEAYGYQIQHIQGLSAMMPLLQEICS
# Method in brief: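 Antagonist mode used CITCO at a final 50 nM to activate CAR in human hepatoma HepG2 cells carrying stable hCAR and a 2.2 kb CYP2B6 promoter-luciferase construct. Compounds were tested at 15 concentrations over 24 h, with luminescence as the end point.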
# [5] = target: Nuclear receptor subfamily 1 group I member 3 (Homo sapiens) (UniProt Q14994); assay: qHTS assay to identify small molecule agonists of the constitutive androstane receptor (CAR) signaling pathway (AID 1224839); note: nearly all actives have a fitted effect of over 15% in size; note: potency is the fitted concentration of half-maximal effect
# Method in brief: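 HepG2 cells stably co-transfected with hCAR and a CYP2B6-2.2kb luciferase reporter; compounds at 15 concentrations with 0.75 uM PK11195 present. After 24 hr at 37 C, luciferase read by ONE-Glo luminescence.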
# [6] = qHTS assay to identify small molecule antagonists of the estrogen related receptor signaling pathway with the pleiotropic PPARgamma coactivator (PGC) from Tox21 10K library - cell viability counter screen (AID 1224840; active = well fitted cell-killing curve with a large enough effect in the repeat runs, not every such curve was filed as active; note: nearly all actives have a fitted effect of over 40% in size; note: potency is the fitted concentration of half-maximal effect)
# Method in brief: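 Multiplexed viability counter screen in the PGC/ERR cell line: cells treated with DMSO-dissolved compounds for 17.5 hours at 37 C, then viability measured as CellTiter-Fluor fluorescence.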
# [7] = target: Thyrotropin receptor (Homo sapiens) (UniProt P16473); assay: qHTS assay to identify small molecule agonists of the thyroid stimulating hormone receptor (TSHR) signaling pathway (AID 1224843; calls by dose curve; note: nearly all actives have a fitted effect of over 45% in size; note: potency is the fitted concentration of half-maximal effect)
# Sequence of Thyrotropin receptor (Homo sapiens) (P16473 whole entry, looked up): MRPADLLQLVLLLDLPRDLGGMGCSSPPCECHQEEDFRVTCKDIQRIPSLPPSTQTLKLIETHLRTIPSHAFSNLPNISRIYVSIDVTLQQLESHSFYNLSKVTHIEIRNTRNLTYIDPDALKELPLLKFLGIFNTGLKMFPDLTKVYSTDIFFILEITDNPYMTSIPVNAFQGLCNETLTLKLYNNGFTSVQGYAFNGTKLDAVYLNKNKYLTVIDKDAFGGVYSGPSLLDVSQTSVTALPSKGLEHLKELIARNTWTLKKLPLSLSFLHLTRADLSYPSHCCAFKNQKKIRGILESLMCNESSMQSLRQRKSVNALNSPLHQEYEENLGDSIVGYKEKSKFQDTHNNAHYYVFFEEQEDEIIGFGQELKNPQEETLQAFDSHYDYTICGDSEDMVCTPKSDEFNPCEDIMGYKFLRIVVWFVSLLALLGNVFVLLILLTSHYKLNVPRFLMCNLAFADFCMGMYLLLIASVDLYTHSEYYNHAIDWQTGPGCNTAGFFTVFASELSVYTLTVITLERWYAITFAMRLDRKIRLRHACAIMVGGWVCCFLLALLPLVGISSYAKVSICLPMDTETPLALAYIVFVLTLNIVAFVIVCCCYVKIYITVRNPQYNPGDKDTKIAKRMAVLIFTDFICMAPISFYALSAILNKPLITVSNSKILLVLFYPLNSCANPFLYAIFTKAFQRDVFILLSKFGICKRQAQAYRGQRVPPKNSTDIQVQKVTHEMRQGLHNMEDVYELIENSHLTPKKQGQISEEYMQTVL
# Method in brief: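 A cell-based cAMP HTRF format was run in TSHR-transfected HEK293 cells, 800 per well. Treatment: 30 min, room temperature. Detection: 1 h with labelled cAMP and anti-cAMP cryptate. Concentration-response over 15 points, three replicates.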
# [8] = qHTS assay to identify small molecule agonists of the hypoxia (HIF-1) signaling pathway - cell viability counter screen (AID 1224844; calls by dose curve; note: nearly all actives have a fitted effect of over 50% in size; note: potency is the fitted concentration of half-maximal effect)
# Method in brief: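 Cytotoxicity was measured in parallel with the HRE-driven beta-lactamase readout: after 17 hrs of compound exposure at 37C, HRE-bla ME-180 cells received CellTiter-Glo and luminescence was recorded 30 min later.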
# [9] = qHTS assay to identify small molecule antagonists of the estrogen related receptor signaling pathway with the pleiotropic PPARgamma coactivator (PGC) from Tox21 10K library (AID 1224841; call rule not given here; note: actives are mostly falling curves and most rising ones were filed inactive; nearly all actives have a fitted effect of over 50% in size; note: potency is the fitted concentration of half-maximal effect)
# Method in brief: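 Steps: plate 2,000 PGC/ERR cells per well; incubate 6 h at 37 C with 5% CO2; transfer compounds from DMSO stocks by pin tool; incubate 18 h at 37 C; add One-Glo; measure luminescence 30 min later.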
# [10] = qHTS assay to identify small molecule agonists of the estrogen related receptor signaling pathway with the pleiotropic PPARgamma coactivator (PGC) from Tox21 10K library (AID 1224842); note: nearly all actives have a fitted effect of over 15% in size
# Method in brief: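 Luminescence from One-Glo (30 min, room temperature) measured after PGC/ERR cells had 18 h at 37 C with pinned compound (23 nL in DMSO). Cells had been seeded at 2,000 per well and pre-incubated 6 h.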
SMILES,Potency [1],Potency [2],Potency [3],Potency [4],Potency [5],Potency [6],Potency [7],Potency [8],Potency [9],Potency [10]
CC/C=C\C/C=C\C/C=C\CCCCCCCC(=O)O,inactive,inactive,inactive,inactive,inactive,inactive,inactive,inactive,–,–
O=S1(=O)CCCO1,inactive,inactive,inactive,inactive,inactive,inactive,inactive,inactive,–,–
C=C[Si](OCCOC)(OCCOC)OCCOC,inactive,inactive,inactive,inactive,inactive,inactive,inactive,inactive,–,–
C=CC(C)(O)CCC=C(C)C (configuration not stated),inactive,inactive,inactive,inactive,inactive,inactive,inactive,inactive,–,–
Cc1cccc(Nc2ccccc2C(=O)O)c1C,79.6 µM (active),inactive,inactive,inactive,inactive,inactive,–,inactive,–,–
[Na+],inactive,inactive,inactive,inactive,inactive,inactive,–,inactive,–,–
O=C(O)COCCN1CCN(C(c2ccccc2)c2ccc(Cl)cc2)CC1 (configuration not stated),inactive,inactive,inactive,inactive,inactive,inactive,inactive,inactive,–,–
CCC/C=C/C=O,inactive,inactive,inactive,inactive,–,inactive,inactive,inactive,–,–
C=CN1CCCC1=O,inactive,inactive,inactive,inactive,inactive,inactive,–,inactive,–,–
Cc1ccc2c(c1)C(=O)OC2=O,inactive,inactive,inactive,inactive,inactive,inactive,–,inactive,–,–
C[N+](C)(C)CCO,inactive,inactive,inactive,inactive,inactive,inactive,inactive,inactive,–,–
O=C(O)CCCCCCCCCCCC(=O)O,inactive,inactive,inactive,–,–,inactive,inactive,48.2 µM (active) and inactive,60.1 µM (active) and inactive,inactive
c1ccc2ncccc2c1,inactive,inactive,inactive,inactive,inactive,inactive,inactive,inactive,–,–
O=C(O)CCCC(=O)O,inactive,inactive,inactive,inactive,inactive,inactive,inactive,inactive,–,–
CN(C)C,inactive,inactive,inactive,inactive,inactive,inactive,–,inactive,–,–
Nc1ccc2c(c1)C(=O)c1ccccc1C2=O,2.78 µM (active) and 2.52 µM (active),inactive,inactive,inactive,1.34 µM (active) and 969 nM (active),inactive,–,inactive,–,–
Cc1ccc(C(C)(C)C)cc1,inactive,inactive,inactive,inactive,inactive,inactive,inactive,inactive,–,–
COc1ccc2nc(N)sc2c1,35.6 µM (active) and 31.7 µM (active),inactive,inactive,inactive,54.5 µM (active) and 27.3 µM (active),inactive,inactive,inactive,–,–
C=CCCCCCCCCCC,inactive,inactive,inactive,inactive,inactive,inactive,–,inactive,–,–

SMILES,Potency [1],Potency [2],Potency [3],Potency [4],Potency [5],Potency [6],Potency [7],Potency [8],Potency [9],Potency [10]
[O-]/[N+](=N\O)c1ccccc1,35.3 µM (active) and 22.4 µM (active),inactive,inactive,inactive,–,inactive,inactive,inactive,–,inactive
Nc1cc(Cl)c(N)c(Cl)c1,inactive,inactive,inactive,inactive,inactive,inactive,inactive,inactive,–,–
Nc1ccc2c(O)cc(S(=O)(=O)O)cc2c1,63.4 µM (active) and 44.8 µM (active),21.7 µM (active),19.4 µM (active) and 68.6 µM (active),3.86 µM (active) and 686 nM (active),inactive,–,inactive,–,15.4 µM (active),inactive
COc1ccc(-c2coc3cc(O)cc(O)c3c2=O)cc1,6.38 µM (active) and 5.03 µM (active),inactive,inactive,inactive,15.5 µM (active) and 27.3 µM (active),inactive,inactive,inactive,–,–
Nc1ccc(N)c(Cl)c1,inactive,inactive,inactive,inactive,–,–,–,inactive,–,–
CC1(C)C(C=C(Cl)Cl)C1C(=O)OCc1cccc(Oc2ccccc2)c1 (configuration not stated),inactive,inactive,inactive,inactive,6.81 µM (active) and 6.11 µM (active),inactive,–,inactive,–,–
CC(C)=CCO,inactive,inactive,inactive,–,–,inactive,inactive,inactive,inactive,inactive
c1ccc2c(c1)[nH]c1ccccc12,39.2 µM (active) and inactive,inactive,inactive,inactive,60.1 µM (active),inactive,–,inactive,–,–
Clc1ccc(Sc2cc(Cl)c(Cl)cc2Cl)cc1,inactive,inactive,inactive,inactive,inactive,inactive,inactive,inactive,–,–
Brc1nc2ccccc2s1,39.8 µM (active),inactive,inactive,inactive,inactive,inactive,inactive,inactive,–,–
C[C@]12CC[C@@H]3c4ccc(O)cc4CC[C@H]3[C@@H]1CC[C@H]2O,inactive and 39.9 µM (active),inactive,inactive,inactive,–,inactive,–,inactive,inactive,inactive
O=C(O)c1cc(=O)[nH]c(=O)[nH]1,inactive,inactive,inactive,–,–,inactive,inactive,inactive,inactive,inactive
C1COCCN1,inactive,inactive,inactive,inactive,inactive,inactive,inactive,inactive,–,–
C=C[C@@]1(C)CC(=O)[C@]2(O)[C@@]3(C)[C@@H](O)CCC(C)(C)[C@@H]3[C@H](O)[C@H](OC(C)=O)[C@@]2(C)O1,inactive,inactive,inactive,27.3 µM (active) and inactive,inactive,inactive,17.2 nM (active) and 18.8 nM (active),38.9 µM (active),–,–
Cc1ccc(N)c([N+](=O)[O-])c1,–,inactive,inactive,inactive,inactive,inactive,inactive,inactive,–,–
CC[C@]12CCCN3CCc4c(n(c5ccccc45)[C@@](O)(C(=O)OC)C1)[C@@H]32,inactive,inactive,inactive,–,–,inactive,–,inactive,inactive,inactive
CC/C(=C(/CC)c1ccc(O)cc1)c1ccc(O)cc1,–,inactive,inactive,–,–,inactive,–,inactive,–,–
c1ccc2c(c1)ccc1cc3c(ccc4ccccc43)cc12,788 nM (active) and 250 nM (active),inactive,inactive,–,–,inactive,inactive,inactive,–,–
Cc1ccc(/C(=C\CN2CCCC2)c2ccccn2)cc1,–,inactive,inactive,–,–,inactive,inactive,inactive,–,–

SMILES,Potency [1],Potency [2],Potency [3],Potency [4],Potency [5],Potency [6],Potency [7],Potency [8],Potency [9],Potency [10]
CC(=O)OC(C)C,inactive,inactive,inactive,–,–,inactive,inactive,inactive,–,–
CCCCCCC(C)O (configuration not stated),inactive,inactive,inactive,–,–,inactive,–,inactive,–,–
IC(I)I,35.5 µM (active) and 35.6 µM (active),inactive,inactive,–,–,inactive,inactive,inactive,48.5 µM (active) and inactive,inactive
CC(C)[C@@H]1CC[C@@H](C)CC1=O,inactive,inactive,inactive,–,–,inactive,inactive,inactive,–,–
CC(=O)Oc1ccc(C(c2ccc(OC(C)=O)cc2)c2ccccn2)cc1,inactive,inactive,inactive,–,–,inactive,inactive,109 nM (active) and 756 nM (active),–,–
Cc1ccc([N+](=O)[O-])c(C)c1,31.7 µM (active) and inactive,–,–,8.63 µM (active) and inactive,inactive,21.7 µM (active) and inactive,inactive,4.37 µM (active) and inactive,61.1 µM (active) and inactive,inactive
Oc1ccc(C(c2ccc(O)cc2)C(Cl)(Cl)Cl)cc1,inactive,inactive,inactive,–,–,–,–,inactive,–,–
O=C1OC2(c3ccccc31)c1cc(I)c(O)c(I)c1Oc1c2cc(I)c(O)c1I,–,15.5 µM (active) [middle of 4 runs],15.4 µM (active) [middle of 4 runs],6.13 µM (active) and inactive and 14.8 µM (active),inactive,13.7 µM (active) and 19.6 µM (active) and 16.6 µM (active),–,inactive,15.4 µM (active) and 15.5 µM (active),inactive
C[C@]12C=CC(=O)C=C1CC[C@H]1[C@@H]3C[C@@H](O)[C@](O)(C(=O)CO)[C@@]3(C)C[C@H](O)[C@@]12F,inactive,inactive,inactive,–,–,inactive,inactive,inactive,inactive,inactive
Cc1ccc(S(=O)(=O)NCl)cc1,–,inactive,inactive,–,–,inactive,inactive,inactive,inactive,inactive
CCCCCCOCCOCCO,–,inactive,inactive,–,–,inactive,inactive,inactive,–,–
CN(C)/N=N/c1nc[nH]c1C(N)=O,inactive,inactive,inactive,–,–,inactive,inactive,inactive,inactive,inactive
NCCN,inactive,inactive,inactive,–,–,inactive,inactive,inactive,–,–
OCCNCCO,inactive,inactive,inactive,–,–,inactive,inactive,inactive,inactive,inactive
CCCCCCCC/C=C\CCCCCCCC(=O)O,71.4 µM (active),inactive,inactive,–,–,inactive,inactive,inactive,–,–
COc1cc([C@H]2Oc3cc([C@H]4Oc5cc(O)cc(O)c5C(=O)[C@@H]4O)ccc3O[C@@H]2CO)ccc1O,inactive,inactive,inactive,–,–,54.3 µM (active) and inactive,–,inactive,inactive,inactive
CC(C)[N+](C)(CCOC(=O)C1c2ccccc2Oc2ccccc21)C(C)C,inactive,inactive,inactive,–,–,inactive,inactive,inactive,–,–
C=CCNCC=C,inactive,inactive,inactive,–,–,inactive,–,inactive,–,–
